Measurements taken from PMC9574860, “Chemical Toolkit for PARK7: Potent, Selective, and High-Throughput” (Journal of Medicinal Chemistry, 2022).
Hit rate of the full screen: of about 7,900 compounds, about 400 (5.1%) showed an effect of 50% or more. Only a selection was taken, and strong results are over-represented in it overall.

Each compound was assayed against Parkinson's disease protein 7 (PARK7/DJ1) (human, UniProt Q99497) (assay: primary screen, percent inhibition; read as competition with a fluorescent probe by fluorescence polarization; higher = more effect of the substance). Details: 100 µM.
Method: The screen was conducted using the conditions as described above in 1536-well plates (Corning 3724) with a reaction volume of 8 μL per well. The compound library containing 7887 covalent fragments was purchased at Enamine Ltd. and received as 100 mM DMSO stocks in 384 well LDV Echo plates (Labcyte LP-0200). Stock solutions of 0.26 μM PARK7 and 80 nM JYQ-107 were prepared. Using a Labcyte Echo550 acoustic dispenser, 8 nL of the DMSO stock solution of the library compounds was transferred from the source plates into the empty 1536-well screening plates to obtain a 100 μM final compound concentration. Next, PARK7 (6 μL, final concentration 0.2 μM) was dispensed using a Biotek MultiflowFX liquid dispenser and incubated for 2 h, followed by dispensing the probe JYQ-107 (2 μL, final concentration 20 nM). After 2 h incubation, the FP signal was recorded on a BMG Labtech PHERAstar plate reader (λex/em 480/520 nm). The relative loss of FP signal compared with reference controls was used to calculate the remaining enzyme activity.

Sequence of Parkinson's disease protein 7 (PARK7/DJ1) (Q99497 whole entry, looked up, the tested form may be a part): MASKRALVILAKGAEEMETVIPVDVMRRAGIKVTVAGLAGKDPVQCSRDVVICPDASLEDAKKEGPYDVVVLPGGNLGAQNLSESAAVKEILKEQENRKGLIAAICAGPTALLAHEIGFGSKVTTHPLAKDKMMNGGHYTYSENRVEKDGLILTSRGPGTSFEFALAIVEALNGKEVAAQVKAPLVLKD

Compared with `C=CC(=O)Nc1ccc2nc(C(F)(F)F)oc2c1`, `C=CC(=O)Nc1ccc2nc(C3CC3)oc2c1` is lower in Inhibition %: 20.1% for the first, 11.6% for the second.

First: C=CC(=O)N1CCN(c2cccc(OC(F)F)c2)CC1
Second: C=CC(=O)N1CCN(c2c(F)cccc2OC)CC1
The Inhibition % of the first is lower: 6.79% for the first, 12% for the second.

Going from `CC(C)c1ccc(NC(=O)Cn2cnc(C#N)n2)cc1` to `CC(C)c1ccc(NC(=O)CCl)cc1`, the Inhibition % rises from 22.6% to 95.8%.

Going from `O=S(=O)(F)CCSc1nc2ccccc2o1` to `O=S(=O)(F)CCn1nnc2ccccc21`, the Inhibition % falls from 70.3% to 8.8%.

Compared with `ClCCCc1nc2ccccc2o1`, `CCc1ccccc1NC(=O)CCl` is lower in Inhibition %: 16.4% for the first, 13.2% for the second.

Compared with `COc1cc(C=C(C#N)C(N)=O)ccc1OC(C)C`, `Cc1cc(C=C(C#N)C(=O)O)c(C)n1CC(C)C` is higher in Inhibition %: 4.85% for the first, 8.48% for the second.

Going from `N#Cc1nc(-c2ccc(Cl)c(Cl)c2)oc1N` to `Cc1ccc2oc(C#N)nc2c1`, the Inhibition % rises from 5.93% to 9.34%.

Going from `CC1(C)OB(c2cccc(CN3CCCC3)c2)OC1(C)C.Cl` to `CC1(C)OB(c2cccc(S(N)(=O)=O)c2)OC1(C)C`, the Inhibition % falls from 6.39% to 2.2%.

Compared with `C=CC(=O)N1CCc2cc(F)ccc2C1`, `C=CC(=O)N1CCOc2ccc(F)cc2C1` is higher in Inhibition %: 10.6% for the first, 11.2% for the second.

Going from `C=CC(=O)N1CCCN(C(=O)c2cccc(F)c2)CC1` to `C=CC(=O)N1CCCc2[nH]c3ccc(F)cc3c2C1`, the Inhibition % rises from 2.43% to 71.3%.

Compared with `C=CC(=O)N1CC(C)(C)C1c1cccs1` (stereo not shown), `C=CC(=O)N1CCOCC1c1cccc(F)c1` (stereo not shown) is lower in Inhibition %: 8.35% for the first, 2.96% for the second.

Compared with `C=CC(=O)N1C[C@H](F)C[C@H]1C(N)=O`, `C=CC(=O)N1CCC(CNC(C)=O)CC1` is higher in Inhibition %: 11.6% for the first, 25% for the second.

First: CC1CCC2(CC1)NC(=O)N(CC=CCl)C2=O (stereo not shown)
Second: O=C1NC(c2ccccc2)C12CCCC2 (stereo not shown)
The Inhibition % of the first is lower: -0.501% for the first, 3.32% for the second.

First: CC(NC(=O)Oc1ccccc1)C(=O)O (stereo not shown)
Second: NS(=O)(=O)c1cccc(NC(=O)Oc2ccccc2)c1
The Inhibition % of the first is higher: 10.1% for the first, 4.87% for the second.

First: Cc1ccc(B2OC(C)(C)C(C)(C)O2)c(C#N)c1
Second: CC1(C)OB(c2ccc(OCCc3ccccn3)cc2)OC1(C)C
The Inhibition % of the first is lower: -0.714% for the first, -0.0918% for the second.

Going from `O=S(=O)(F)c1ccc(S(=O)(=O)F)cc1` to `O=S(=O)(F)c1ccc(Cl)cc1`, the Inhibition % rises from 7.58% to 27%.

Going from `O=C(O)c1cccc(S(=O)(=O)F)c1` to `O=C(O)c1ccc(S(=O)(=O)F)cc1`, the Inhibition % falls from 95.1% to 49.1%.

First: C#Cc1ccc(S(=O)(=O)F)cc1
Second: N#Cc1ccc(S(=O)(=O)F)cc1
The Inhibition % of the first is lower: 14.4% for the first, 60.6% for the second.

Going from `O=C(c1cccc(S(=O)(=O)F)c1)N1CCCn2ncc(C3CC3)c21` to `N#CC1COCCN1C(=O)c1cccc(S(=O)(=O)F)c1` (stereo not shown), the Inhibition % rises from 6.74% to 93.6%.

Compared with `O=S(=O)(F)c1cccc(CO)c1`, `O=S(=O)(F)c1cccc(Br)c1` is lower in Inhibition %: 96.8% for the first, 16.4% for the second.

Compared with `O=C(C=Cc1ccccc1)c1ccc(S(=O)(=O)F)cc1`, `Cl.Nc1cccc2cc(S(=O)(=O)F)ccc12` is higher in Inhibition %: 10.9% for the first, 65.6% for the second.

Going from `CN(Cc1cccc(F)c1)S(=O)(=O)F` to `N#Cc1cccc(S(=O)(=O)F)c1`, the Inhibition % rises from 8.98% to 97.3%.

Compared with `c1ncc(C2OCCO2)s1`, `O=C(O)c1ccc(C2OCCO2)cc1` is lower in Inhibition %: 38.6% for the first, 7.82% for the second.

Going from `C=CC(=O)N[C@H]1C[C@H](c2ccccc2F)C1` to `C=CC(=O)Nc1cccc(C(F)(F)F)c1`, the Inhibition % falls from 10.2% to 9.31%.

Going from `C=CC(=O)Nc1cc(S(=O)(=O)N(C)C)ccc1Cl` to `CS(=O)(=O)c1cccc(NC(=O)CCl)c1`, the Inhibition % rises from 6.55% to 7.34%.

Going from `Cc1ccc(-n2cnc(Cl)c2C#N)cc1` to `Cc1ccc(-n2cc(SC(=O)N(C)C)cn2)cc1`, the Inhibition % falls from 6.79% to 6.2%.

Compared with `COCc1n[nH]c(=O)o1`, `O=c1[nH]c(-c2cccs2)no1` is higher in Inhibition %: 2.07% for the first, 3.67% for the second.

First: CN1CCCC(CCl)C1.Cl (stereo not shown)
Second: O=C(CCl)NC1CCCC1
The Inhibition % of the first is lower: 4.37% for the first, 15.6% for the second.

First: CN(C(=O)C(C#N)=Cc1ccco1)c1ccc(F)cc1
Second: Cc1ccoc1C(=O)Nc1cccc(S(=O)(=O)F)c1
The Inhibition % of the first is higher: 8.11% for the first, 7.02% for the second.

First: c1cc2ccc(OCC3CO3)cc2[nH]1 (stereo not shown)
Second: COc1ccc(S(=O)(=O)n2ccc(C)n2)cc1
The Inhibition % of the first is lower: 5.75% for the first, 7.42% for the second.

First: Cc1cc(C#N)cc(C(=O)O)n1
Second: Cc1[nH]c(C#N)cc1C(=O)O
The Inhibition % of the first is lower: 4.24% for the first, 6.7% for the second.

Compared with `Cc1cnc(=S)[nH]c1`, `Cc1ccnc(S)n1.Cl` is lower in Inhibition %: 8.44% for the first, 5.09% for the second.

Going from `N#CSc1c(Cl)nc2sccn12` to `N#Cc1ncn(Cc2ccc(F)cc2Cl)n1`, the Inhibition % falls from 13.7% to 0.898%.

Going from `C=CC(=O)N1CCOCC1CC(F)F` (stereo not shown) to `C=CC(=O)N1CC(=O)NC2CCCCC21` (stereo not shown), the Inhibition % rises from 17% to 24.2%.

First: O=C(CCl)Nc1ccc([N+](=O)[O-])cc1C(F)(F)F
Second: O=[N+]([O-])c1ccc(C(F)(F)F)c(S(=O)(=O)F)c1
The Inhibition % of the first is lower: 12.1% for the first, 102% for the second.

Going from `O=[N+]([O-])c1cccc(S(=O)(=O)F)c1` to `NS(=O)(=O)c1cccc(S(=O)(=O)F)c1`, the Inhibition % falls from 99.2% to 94.3%.

Compared with `C=CS(=O)(=O)c1cccc(C#N)c1`, `NS(=O)(=O)c1cccc(NC(=O)CCl)c1` is higher in Inhibition %: 6.17% for the first, 14.7% for the second.

First: O=S(=O)(F)c1ccccc1C(F)(F)F
Second: Nc1ccccc1S(=O)(=O)F
The Inhibition % of the first is lower: 11.3% for the first, 44.7% for the second.

Going from `N#Cc1cnn(Cc2ccc(S(=O)(=O)F)cc2)c1` to `O=S(=O)(F)c1ccc(Cn2cnc(Br)n2)cc1`, the Inhibition % rises from 7.21% to 12.6%.

Compared with `O=C(CCl)NC(=O)c1cccc([N+](=O)[O-])c1`, `NS(=O)(=O)c1ccc(NC(=O)CCl)cc1` is higher in Inhibition %: 31.5% for the first, 69.2% for the second.

Compared with `CCC1(C)NC(=O)N(NC(=O)CCl)C1=O` (stereo not shown), `CS(=O)(=O)c1ccc(CNC(=O)CCl)cc1` is higher in Inhibition %: 9.56% for the first, 10.2% for the second.

First: Cc1cc(C=C(C#N)C(=O)N2CCC2)c(C)n1CC(C)C
Second: Cc1cc(C)n(CC2CCCN2C2CC(C)OC2=O)n1 (stereo not shown)
The Inhibition % of the first is higher: -2.1% for the first, -2.43% for the second.

First: O=C(CCl)Nc1ccccc1S(=O)(=O)C(F)F
Second: O=C(CCl)Nc1ccc(S(=O)(=O)C(F)F)cc1
The Inhibition % of the first is lower: 6.1% for the first, 65.8% for the second.

Going from `Cc1ccc(NC(=O)CCl)cc1S(N)(=O)=O` to `CS(=O)(=O)c1ccc(NC(=O)CCl)cc1`, the Inhibition % rises from 17.6% to 51.8%.

Going from `CCC(CSC)Nc1ccc(C#N)nc1` (stereo not shown) to `CCC(C)c1ccc(NC(=O)CCl)cc1` (stereo not shown), the Inhibition % rises from 11.4% to 99.1%.

Going from `C=CC(=O)NCCc1cnn(C)c1` to `CC(C)c1ccc(CCNC(=O)CCl)cc1`, the Inhibition % rises from 3.91% to 22%.

Compared with `Cl.Cl.NC1CCN(C2CCOC2=O)CC1` (stereo not shown), `O=C(CCl)C1CCOCC1` is higher in Inhibition %: 5.74% for the first, 99% for the second.

First: O=C(CCl)N(c1ccccc1)C1CCS(=O)(=O)C1 (stereo not shown)
Second: N#CC(c1ccccc1)N1CCN(C(=O)CCl)CC1 (stereo not shown)
The Inhibition % of the first is lower: 5.5% for the first, 18.3% for the second.

Going from `N#Cc1ncccc1S(N)(=O)=O` to `Nc1cccnc1S(=O)(=O)F`, the Inhibition % rises from 6.94% to 81.4%.

Compared with `O=C(CCl)NCc1ccc(C(=O)N2CCCC2)cc1`, `CCN(CC)C(=O)c1ccc(NC(=O)CCl)cc1` is higher in Inhibition %: 4.96% for the first, 43.2% for the second.

Going from `Cn1cc(C=CC(=O)N2CCc3ccccc32)cn1` to `C=CC(=O)N1CCc2nc(-c3ccccc3)sc2C1`, the Inhibition % rises from 3.76% to 16.7%.

First: Cc1ccsc1-c1nnc(NC(=O)CCl)o1
Second: CCC(C)c1ccc(-c2csc(NC(=O)CCl)n2)cc1 (stereo not shown)
The Inhibition % of the first is higher: 10.8% for the first, 8.03% for the second.

Compared with `N#Cc1ccc(C(=O)O)c(=O)[nH]1`, `N#Cc1ccc(C(=O)O)[nH]1` is lower in Inhibition %: 83.7% for the first, 7.43% for the second.

Compared with `CCC(C)c1ccccc1NC(=O)CCl` (stereo not shown), `CCN(c1ccc(NC(=O)CCl)cc1)C(C)C.Cl` is higher in Inhibition %: 16.8% for the first, 98.6% for the second.

First: CC(C)c1ccc(C(C)NC(=O)CCl)cc1 (stereo not shown)
Second: O=C(CCl)N1c2ccccc2Sc2ccc(Cl)cc21
The Inhibition % of the first is higher: 6.77% for the first, 6.3% for the second.

Compared with `C=CC(=O)NC(=O)NC12CC3CC(CC(C3)C1)C2`, `C=CC(=O)NCC1CCC(F)(F)CC1` is higher in Inhibition %: 3.27% for the first, 5.38% for the second.

Compared with `CC1(C)OC1c1ccccc1` (stereo not shown), `Cc1nc2c(C(=O)Nc3cccc(S(=O)(=O)F)c3)cccc2o1` is higher in Inhibition %: 13.4% for the first, 43.6% for the second.

Compared with `C#CCN(c1cnc(C#N)cn1)C1CCCC1`, `O=C(CCl)C1CCC(F)(F)CC1` is higher in Inhibition %: 1.73% for the first, 96.8% for the second.

Going from `COC1CS(=O)(=O)CC1Cl` (stereo not shown) to `O=C(CCl)NNC(=O)C1CC1`, the Inhibition % falls from 8.34% to 1.1%.

Compared with `CCc1nccn1S(=O)(=O)c1cc(Cl)c(C)cc1OC`, `COCc1ncsc1C(=O)Nc1cccc(S(=O)(=O)F)c1` is higher in Inhibition %: 4.53% for the first, 8.52% for the second.

First: O=c1onc(-c2ncccn2)n1Cc1ccc(Cl)s1
Second: Cc1cc(C(=O)Nc2cccc(S(=O)(=O)F)c2)c(C(F)(F)F)o1
The Inhibition % of the first is lower: 2.32% for the first, 96.8% for the second.

Compared with `O=C(CCl)NC1CCOCC1`, `O=C(CCl)NCC1CCOC1` (stereo not shown) is lower in Inhibition %: 10.5% for the first, 8.14% for the second.

Compared with `C=CC(=O)Nc1cccc(OC(F)F)c1`, `O=C(Nc1cccc(S(=O)(=O)F)c1)c1sccc1OC(F)F` is higher in Inhibition %: 4.3% for the first, 93.1% for the second.

Work on `O=C(Nc1cccc(S(=O)(=O)F)c1)c1ccoc1C(F)(F)F` yielded an Inhibition % of 96.8%.
